Only some compounds are listed: those with a hit (about 3.8% of all), similar ones and a draw of the others.
Calb biofilm kill: kills Candida albicans biofilms | C. albicans biofilm + clotrimazole, Alamar Blue | inhibition, % at 6 µM | 0.14% of 85,000 active;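 active means inhibition above 20%; inactive means inhibition below 20%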;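 further: preformed 24 hr biofilms exposed to compound for 48 hr; 0% = biofilm without compound and 100% = blank killed by clotrimazole plus chlorhexidine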
Smad3 FoxH1 inh: inhibitors of human Smad3 transcription factor binding. TR-FRET Smad3/Dy647-FoxH1 peptide binding, europium anti-His. 0.29% of 88,000 active. P84022. inhibition, % at 25 µM. AID 630;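 active means compounds that reduce the energy-transfer binding signal between the protein and its labelled peptide by more than half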;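 further: 0% = Smad3 plus labelled peptide maximal FRET and 100% = peptide-only background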
Target sequence (P84022 whole entry, looked up): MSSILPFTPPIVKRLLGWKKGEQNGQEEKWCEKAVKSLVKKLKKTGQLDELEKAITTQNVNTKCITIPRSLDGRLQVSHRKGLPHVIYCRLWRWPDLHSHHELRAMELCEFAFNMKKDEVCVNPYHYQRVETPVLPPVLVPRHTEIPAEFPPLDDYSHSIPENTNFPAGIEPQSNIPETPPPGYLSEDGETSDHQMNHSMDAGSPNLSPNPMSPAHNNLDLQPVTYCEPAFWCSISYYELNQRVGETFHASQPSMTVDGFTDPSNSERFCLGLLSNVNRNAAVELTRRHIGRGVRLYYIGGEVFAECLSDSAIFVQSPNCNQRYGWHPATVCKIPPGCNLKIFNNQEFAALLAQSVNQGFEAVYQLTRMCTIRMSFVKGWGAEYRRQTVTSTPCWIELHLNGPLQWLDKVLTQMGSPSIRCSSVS
ERa coact inh: blocks coactivator binding to human estrogen receptor alpha; P03372; AID 629; TR-FRET ER-alpha LBD / SRC-1 peptide, estradiol-bound; inhibition, % at 25.6 µM; 1.7% of 86,000 active; in the data active means inhibition above about 50%;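 further: 0% = receptor plus peptide control and 100% = peptide only without receptor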
ERb coact inh: blocks coactivator binding to human estrogen receptor beta; 1.3% of 86,000 active; TR-FRET ER-beta LBD / SRC1-Cy5 peptide binding; receptor agonist-loaded with 1 µM estradiol; inhibition, % at 25.6 µM; Q92731;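 active means compounds whose percent inhibition of the receptor-coactivator binding signal exceeds about 50% in the single-dose screen, limit read from the data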;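 further: 0% = receptor plus peptide wells without compound and 100% = peptide-only wells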
ERa SRC1 pot: enhances coactivator binding to human estrogen receptor alpha | coactivator binding (% of control), % at 25.6 µM | TR-FRET ERalpha-LBD/SRC-Cy5 coactivator binding, 2 h; 100 = basal binding, no effect | 1.3% of 86,000 active | P03372; in the data active means activity above about 200%;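 further: binding measured in presence of low estradiol as agonist stimulus; 0% = peptide alone without receptor and 100% = receptor with peptide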
* marks the source's active call; other numbers are inactive results; x = not tested or not shown; ! = not confirmed by another sample; [ ] = remark or other dose.

SMILES	Calb biofilm kill	Smad3 FoxH1 inh	ERa coact inh	ERb coact inh	ERa SRC1 pot
O=C(O)CSc1cc(-c2ccccc2)nc2ccccc12	x	-35.9	x	x	x
O=C(c1ccco1)N1CCN(C(=O)c2oc(=O)c3ccccc3c2-c2ccccc2)CC1	8.0	11.9	-3.2	-9.1	93.8
COc1ccccc1-c1nnc2sc(-c3cc4ccccc4o3)nn12	3.6	9.7	-11.4	-5.5	93.5
O=C(O)C1CC2(C1)CC(C(=O)O)C2 (centres undefined)	x	-1.0	x	x	x
CCNc1ccc(Br)cc(C(=O)/C=C/c2ccccc2Cl)c1=O	4.1	9.9	80.4*	74.1*[fluorescence artefact?]	93.9
CCCCNc1c(CN)cnc2cc(Cl)ccc12	x	4.8	x	x	x
O=C(O)[C@@H](Br)[C@@H](Br)c1ccccc1[N+](=O)[O-]	x	12.7	x	x	x
O=C(O)c1[nH]c(=O)[nH]c(=O)c1CN1CCCCC1	x	-5.1	x	x	x
Clc1ccc(-c2ccc(-c3nn4c(-c5ccco5)nnc4s3)o2)cc1	5.9	8.7	74.2*	45.8	123.5
Cn1c(=O)oc2cc(S(=O)(=O)N3CCCC(C(=O)Nc4ccccn4)C3)ccc21 (centres undefined)	8.4	2.5	4.3	-1.6	108.6
C=C(C)Cn1c(C(C)NC(=O)CCC)nc2ccccc21 (centres undefined)	-0.3	3.5	-0.3	0.6	99.8
CCCOc1ccc(N)cc1N	x	9.1	99.4*[fluorescence artefact?]	99.2*[fluorescence artefact?]	-3.0
CCOC(=O)N1CCC(NC(=O)c2cnn3c(C(F)(F)F)cc(-c4cccc(OC)c4)nc23)CC1	8.4	22.9	72.0*[fluorescence artefact?]	51.2*[fluorescence artefact?]	182.8
O=C1c2ccccc2C(=O)N1Cc1nc2ccccc2c(=O)n1Cc1ccco1	4.7	-8.0	59.5*[fluorescence artefact?]	57.7*[fluorescence artefact?]	249.0*
N[C@@H](CSCc1ccc(I)cc1)C(=O)O	x	-3.7	x	x	x
COc1ccc(C(=O)COc2ccccc2N2C(=O)C3C4C=CC(C4)C3C2=O)cc1 (centres undefined)	6.3	8.7	50.6*[fluorescence artefact?]	2.1	58.9
CC(C)(CCC(C)(C)c1ccccc1)c1ccccc1	x	-3.4	x	x	x
CC(C)CNC(=O)COC(=O)c1cncc(Br)c1	4.6	-15.6	-7.8	-1.4	94.9
O=C(c1ccco1)N1CCN(c2c(-c3ccccc3)c3cc(Cl)ccc3[nH]c2=O)CC1	5.5	8.4	24.8	16.1	223.4*[fluorescence artefact?]
Cc1ccc(C)c(Cn2c(=O)n(CCC(=O)NCc3ccco3)c(=O)c3sccc32)c1	6.8	-16.6	20.5	-3.8	204.6*
CSc1nc(N2CCOCC2)c2c3c(sc2n1)CCC3	2.1	-2.7	18.0	61.8*[fluorescence artefact?]	77.6
Cc1ccc(CNC(=O)c2cc3c(=O)n(C)c4ccccc4c3n2C)cc1	11.0	11.9	38.6	42.3	290.9*[fluorescence artefact?]
CCCC(=O)N1CCN(c2ccc(C(=O)c3ccc(OC)c(Br)c3)cc2F)CC1	9.9	7.9	16.0	3.1	166.9
COc1ccc(C(O)c2nccn2Cc2ccccc2)cc1OC (centres undefined)	2.0	-0.8	-4.7	-14.7	108.2
CCC[C@H](Sc1nc(N)nc2nc[nH]c12)C(=O)O	x	7.3	x	x	x
SMILES	Calb biofilm kill	Smad3 FoxH1 inh	ERa coact inh	ERb coact inh	ERa SRC1 pot
Cn1c(=O)oc2cc(S(=O)(=O)Nc3ccc4c(c3)OCO4)ccc21	-3.9	9.6	57.3*[fluorescence artefact?]	45.3	51.4
O=C(NCc1ccccn1)C1CCC(=O)N1C1CCCCC1 (centres undefined)	3.7	2.5	82.3*[fluorescence artefact?]	-4.3	117.9
O=C(O)C1=C/C(=C(/c2ccccc2)c2cc(C(=O)O)c(O)c3ccccc23)c2ccccc2C1=O	x	4.3	x	x	x
C/C(=N\NC(=O)c1ccncc1)c1ccc2ccccc2c1O	x	15.3	x	x	x
CCOC(=O)c1c(NC(=O)CSc2nnc(Cc3ccccc3)o2)sc(C(C)=O)c1C	2.7	-19.6	6.8	1.1	93.2
C[N+](C)(N)Cc1nc(-c2ccc(Cl)cc2)no1	x	5.5	x	x	x
COC(=O)c1ccsc1NC(=O)CSc1nnnn1-c1ccccc1SC	4.3	10.1	-18.7	-8.9	262.6*[fluorescence artefact?]
OC[C@H](S)CS	x	85.7*	x	x	x
O=C(O)C[CH2][Ge](=[O])[O][Ge](=[O])[CH2]CC(=O)O	5.0	0.9	-4.5	-5.9	111.6
CCCn1c(C)nc2c(c1=O)c1nc3ccccc3nc1n2CCc1ccccc1	8.5	3.9	52.9*	32.8	140.7
CCCCCn1c(=NC(C)=O)c(C#N)cc2c(=O)n3cccc(C)c3nc21	7.1	-3.5	30.0	24.8	83.0
COCCn1c(N)c(S(=O)(=O)c2cccs2)c2nc3ccccc3nc21	4.3	17.5	-4.8	8.9	126.1
O=C(O)C[C@H](S)C(=O)O	x	3.6	x	x	x
CCCCN(C(=O)NC(=O)Nc1cc(C)ccc1C)S(C)(=O)=O	9.3	3.2	-0.1	91.0*[fluorescence artefact?]	104.2
CN(Cc1cccc2ccccc12)Cc1cccc2ccccc12	x	9.6	x	x	x
C=C(Br)CN(C)CC(=C)Br	x	-0.4	x	x	x
COc1ccc(C)cc1NC(=O)c1cc2cc3ccc(C)cc3nc2o1	6.6	-1.9	39.8	-20.0	209.4*
CC(Sc1ncnc2ccccc12)C(=O)Nc1ccc2c(c1)OCO2 (centres undefined)	7.1	-9.9	-7.7	-1.4	86.5
C[N+]1(NCC[N@+]2(C)CCc3ccccc3C2)CCCCC1	x	94.6*	x	x	x
Cc1ccc(N(CC2=NCCN2)c2cccc(O)c2)cc1	6.8	1.0	-4.3	70.2*!	94.3
c1ccc2c[n+](Cc3ccnc4ccccc34)ccc2c1	x	101.1*	x	x	x
CCC(C(=O)NCc1ccco1)n1nc(-c2ccc(OC)cc2)ccc1=O (centres undefined)	x	-2.1	42.2	37.3	227.2*[fluorescence artefact?]
CCCNc1nc(N2CCOCC2)nc(N2CCOCC2)n1	4.8	9.9	-2.2	54.8*	132.9
Cc1nc2cccc([N+](=O)[O-])c2n1CCCN(C)C	x	-6.5	x	x	x
Cc1cccc2c1Oc1ccccc1[C@H]2NC(=O)c1ccc([N+](=O)[O-])cc1	x	8.3	x	x	x
COC(=O)c1cn(NC(=O)c2cc(OC)c(OC)c(OC)c2)c(=O)c2ccccc12	0.3	3.6	57.9*[fluorescence artefact?]	17.0	91.6
N#Cc1c(SCC(N)=O)nsc1SCc1ccc(Cl)cc1	7.6	-1.3	0.6	0.2	78.8
O=C(N[C@]1(C(=O)O)C[C@H]1c1ccccc1)c1ccccc1	x	8.3	x	x	x
CCCC(=O)NC(C)c1nc2ccccc2n1CC (centres undefined)	10.4	6.6	81.6*[fluorescence artefact?]	-10.8	98.4
Clc1ccc(Cl)c(SCCCN2CCNCC2)c1	x	4.5	x	x	x

Source: PubChem BioAssay
